# Records with an inconclusive call do not appear. The source made the active and inactive calls. Unless noted, the call rests on the fitted dose curve.
# Tests used:
# [1] = qHTS drug screen for cell cycle checkpoint inhibitors in PARPi-resistant BRCA-mutant ovarian cancer cell lines. (AID 1963452); conditions: PEO1/OlaR viability, CellTiter-Glo luminescence, 96 h, stronger effect = lower value
# Procedure, shortened: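 PEO1, PEO4 and PEO1/OlaR ovarian cancer cells, 600 per well, exposed 96 h at 37C to a dilution series. Viability read by CellTiter-Glo luminescence, normalized to DMSO and empty wells; activity summarized as Z-AUC.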
# [2] = qHTS for identification of novel therapeutic agents for treatment of microphthalmiaassociated transcription factor (MiT) renal cell carcinoma (RCC) (AID 1963991); conditions: CellTiter-Glo, 48 h, stronger effect = lower value
# Procedure, shortened: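 Curves over 11 concentrations were fitted to CellTiter-Glo luminescence, scaled between empty wells (0%) and DMSO (100%) viability. Cells were UOK109, UOK124 and UOK145 TFE3-fusion RCC lines at 500/well, exposed 48 hours at 37 C.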
# [3] = Dual reporter qHTS for agonist of Pregnane X Receptor (hPXR) against the NCATS DSHEA and TCM libraries: Fluorescence readout (AID 1920058; active means well fitted curve in the direction sought with a large enough effect; an effect the other way counts as inactive or inconclusive; further: 0% is about no effect); conditions: PXR dual reporter cells; series mostly up to 40 µM
# Procedure, shortened: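 hPXR-Luc HepG2 cells, 2000/well in charcoal-stripped serum, attached 5 h, dosed for ~24 h at 37 °C. Fluorescence read is CellTiter-Fluor viability (Ex/Em 405/540 nm); rifampicin positive, tetraoctyl ammonium bromide (92 µM) cytotoxicity controls.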
# [4] = molecular target: Nuclear receptor subfamily 1 group I member 2 (Homo sapiens) (UniProt O75469); experiment: Dual reporter qHTS for agonist of Pregnane X Receptor (hPXR) against the NCATS DSHEA and TCM libraries: Luminescence readout (AID 1920059; active means well fitted curve in the direction sought with a large enough effect; an effect the other way counts as inactive or inconclusive; further: 0% is about no effect); conditions: hPXR dual reporter cells, luciferase luminescence agonist; series mostly up to 40 µM
# Chain of Nuclear receptor subfamily 1 group I member 2 (Homo sapiens) (O75469 whole entry, looked up): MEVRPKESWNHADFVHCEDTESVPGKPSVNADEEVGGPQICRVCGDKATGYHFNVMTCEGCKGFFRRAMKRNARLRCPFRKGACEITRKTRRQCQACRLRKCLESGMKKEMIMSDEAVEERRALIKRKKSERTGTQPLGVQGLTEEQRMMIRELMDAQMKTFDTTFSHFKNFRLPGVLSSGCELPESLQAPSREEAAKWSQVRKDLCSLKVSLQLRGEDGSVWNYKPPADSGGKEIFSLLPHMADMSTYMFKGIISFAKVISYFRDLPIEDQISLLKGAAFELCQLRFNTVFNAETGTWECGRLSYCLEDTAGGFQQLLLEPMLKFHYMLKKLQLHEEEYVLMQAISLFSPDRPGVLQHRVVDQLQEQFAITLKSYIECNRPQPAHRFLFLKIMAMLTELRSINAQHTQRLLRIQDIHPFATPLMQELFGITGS
# Procedure, shortened: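 hPXR-Luc HepG2 cells, 2000/well in 5% charcoal-stripped FBS medium, attached 5 h, then exposed 24 h at 37C to compounds. Viability by CellTiter-Fluor, then luciferase luminescence with ONE-Glo.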
# [5] = molecular target: Nuclear receptor subfamily 1 group I member 2 (Homo sapiens) (UniProt O75469); experiment: Dual reporter qHTS for antagonist of Pregnane X Receptor (hPXR) against the NCATS DSHEA and TCM libraries: Luminescence Readout (AID 1920060; active means well fitted curve in the direction sought with a large enough effect; an effect the other way counts as inactive or inconclusive;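 further: HepG2 cells carrying hPXR luciferase reporter stimulated with rifampicin at 2 µM; 0% is about no effect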); conditions: hPXR dual reporter cells, luciferase luminescence, antagonist mode; series mostly up to 40 µM
# Procedure, shortened: (§1)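 In antagonist mode, 2 uM rifampicin was added to hPXR-Luc HepG2 cells alongside test substances, incubated 24 h at 37 C; luminescence gave reporter activity, and CellTiter-Fluor fluorescence (405/540 nm) gave viability.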
# [6] = Dual reporter qHTS for antagonist of Pregnane X Receptor (hPXR) against the NCATS DSHEA and TCM libraries: Fluorescence Readout (AID 1920061; active means well fitted curve in the direction sought with a large enough effect; an effect the other way counts as inactive or inconclusive; further: 0% is about no effect); conditions: PXR dual reporter cells, antagonist mode; series mostly up to 40 µM
# Procedure, shortened: as §1
# [7] = qHTS profiling for inhibitors of Plasmodium falciparum proliferation (AID 504749; active means well fitted curve in the direction sought with a large enough effect; an effect the other way counts as inactive or inconclusive; further: potency means the concentration at half of the fitted maximal effect; nearly all actives have a fitted effect of over 60% in size); conditions: P. falciparum in erythrocytes, SYBR Green DNA, 72 h
# Procedure, shortened: (§2)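 P. falciparum-infected erythrocytes (0.3% parasitemia, 2.5% hematocrit) incubated with compound 72 h at 37 C, 5% CO2. Parasite DNA detected by SYBR Green after lysis, overnight at room temperature; normalised to 0.29 uM artemisinin and DMSO.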
# 3D7 = experiment: as above; conditions: P. falciparum in erythrocytes, SYBR Green DNA, 72 h; series mostly up to 28.7 µM
# Procedure, shortened: as §2
# 7G8 = experiment: as above; conditions: P. falciparum in erythrocytes, SYBR Green DNA, 72 h; series mostly up to 28.7 µM
# Procedure, shortened: as §2
# AA1029 = experiment: as above; conditions: P. falciparum in erythrocytes, SYBR Green DNA, 72 h; series mostly up to 28.7 µM
# Procedure, shortened: as §2
# [8] = measured here: PEO1 parental Z-AUC
# [9] = TFE3-RCC UOK109 viability, measured here: UOK109 Z-AUC
# [10] = TFE3-RCC viability, measured here: UOK124 Z-AUC
# [11] = TFE3-RCC viability, measured here: UOK145 Z-AUC
compound,measurement,setting,value
CC(C)(C)NC(=O)[C@H]1CC[C@H]2[C@@H]3CC[C@H]4NC(=O)C=C[C@]4(C)[C@H]3CC[C@]12C,Z-AUC,[1],1.47 (inactive)
same,Z-AUC,[1]; [8],1.04
same,Z-AUC,[1]; measured here: PEO4 Z-AUC,1.46
C[C@@H](CN1CC(=O)NC(=O)C1)N1CC(=O)NC(=O)C1,Z-AUC,[1],1.24 (inactive)
same,Z-AUC,[1]; [8],1.43
same,Z-AUC,[1]; measured here: PEO4 Z-AUC,0.873
CCN(CC)CCn1c(=O)c(Cc2ccc(OC)cc2)nc2ccccc21,Z-AUC,[1],0.658 (inactive)
same,Z-AUC,[1]; [8],1.23
same,Z-AUC,[1]; measured here: PEO4 Z-AUC,1.19
same,z-score,[2]; [9],0.411
same,z-score,[2]; [10],0.577
same,z-score,[2]; [11],0.628
NC(=O)c1cccc(N)c1,Z-AUC,[1],1.42 (inactive)
same,Z-AUC,[1]; [8],1.33
same,Z-AUC,[1]; measured here: PEO4 Z-AUC,0.943
CCC(=O)O[C@]1(C(=O)CCl)[C@@H](C)C[C@H]2[C@@H]3CCC4=CC(=O)C=C[C@]4(C)[C@@]3(F)[C@@H](O)C[C@@]21C,Z-AUC,[1],-0.206 (inactive)
same,Z-AUC,[1]; [8],0.492
same,Z-AUC,[1]; measured here: PEO4 Z-AUC,-0.658
COc1ccc2cc3[n+](cc2c1OC)CCc1cc2c(cc1-3)OCO2,outcome,[3],inactive
same,outcome,[4],inactive
same,outcome,[5],inactive
same,outcome,[6],inactive
same,Z-AUC,[1],0.64 (inactive)
same,Z-AUC,[1]; [8],-0.712
same,Z-AUC,[1]; measured here: PEO4 Z-AUC,0.437
same,Potency,[7]; parasite line A,447 nM (active)
same,Potency,[7]; parasite line B,1260 nM (active)
same,Potency,3D7,2000 nM (active)
same,Potency,7G8,282 nM (active)
same,Potency,AA1029,708 nM (active)
CCCOc1ccc(C(=O)OCCN(CC)CC)cc1N,Z-AUC,[1],1.6 (inactive)
same,Z-AUC,[1]; [8],1
same,Z-AUC,[1]; measured here: PEO4 Z-AUC,0.987
CC(=O)CC(c1ccccc1)c1c(O)c2ccccc2oc1=O (stereo unspecified),Z-AUC,[1],1.13 (inactive)
same,Z-AUC,[1]; [8],1.51
same,Z-AUC,[1]; measured here: PEO4 Z-AUC,1.67
same,z-score,[2]; [9],0.83
same,z-score,[2]; [10],0.655
same,z-score,[2]; [11],0.641
COC(=O)Nc1nc2ccc(S(=O)c3ccccc3)cc2[nH]1 (stereo unspecified),Z-AUC,[1],0.889 (inactive)
same,Z-AUC,[1]; [8],0.292
same,Z-AUC,[1]; measured here: PEO4 Z-AUC,0.543
O=C(O)CCn1c2c(c3ccccc31)C[C@H](NS(=O)(=O)c1ccc(F)cc1)CC2,Z-AUC,[1],0.321 (inactive)
same,Z-AUC,[1]; [8],0.0173
same,Z-AUC,[1]; measured here: PEO4 Z-AUC,0.558
same,z-score,[2]; [9],0.68
same,z-score,[2]; [10],0.798
same,z-score,[2]; [11],0.766
NC1(c2ccc(-c3nc4ccn5c(=O)[nH]nc5c4cc3-c3ccccc3)cc2)CCC1,Z-AUC,[1],0.493 (inactive)
same,Z-AUC,[1]; [8],0.0138
same,Z-AUC,[1]; measured here: PEO4 Z-AUC,-0.184
CCOC(=O)[C@H](CCc1ccccc1)N[C@H]1CCc2ccccc2N(CC(=O)O)C1=O,Z-AUC,[1],-0.332 (inactive)
same,Z-AUC,[1]; [8],-0.731
same,Z-AUC,[1]; measured here: PEO4 Z-AUC,-0.74
O=C(NCC1CN(c2ccc(N3CCOCC3=O)cc2)C(=O)O1)c1ccc(Cl)s1 (stereo unspecified),Z-AUC,[1],-0.884 (inactive)
same,Z-AUC,[1]; [8],-0.579
same,Z-AUC,[1]; measured here: PEO4 Z-AUC,-0.444
CO[C@@]12[C@H](COC(N)=O)C3=C(C(=O)C(C)=C(N)C3=O)N1C[C@@H]1N[C@@H]12,Z-AUC,[1],0.952 (inactive)
same,Z-AUC,[1]; [8],0.894
same,Z-AUC,[1]; measured here: PEO4 Z-AUC,1.04
CCCCS(=N)(=O)CCC(N)C(=O)O (stereo unspecified),Z-AUC,[1],-0.0852 (inactive)
same,Z-AUC,[1]; [8],0.0714
same,Z-AUC,[1]; measured here: PEO4 Z-AUC,0.126
same,z-score,[2]; [9],0.217
same,z-score,[2]; [10],0.527
same,z-score,[2]; [11],0.0952
NNC(=O)c1ccncc1,outcome,[3],inactive
same,outcome,[4],inactive
same,outcome,[5],inactive
same,outcome,[6],inactive
same,Z-AUC,[1],0.416 (inactive)
same,Z-AUC,[1]; [8],1.78
same,Z-AUC,[1]; measured here: PEO4 Z-AUC,1.56
same,z-score,[2]; [9],1.86
same,z-score,[2]; [10],0.222
same,z-score,[2]; [11],0.436
